The values below come from paper PMC4336329 (PLoS ONE, 2015).

Among all 310,000 compounds or so, about 2,200 (0.71%) showed an effect of 50% or more. The effect is printed as a negative number. The sample holds strong results, similar compounds and a random draw of the others, so the mix is not that of the screen.

In the assay the target is human ether-à-go-go-related gene (hERG) potassium channel (human, UniProt Q12809). Put plainly: primary screen, population patch clamp on CHO cells stably expressing hERG; higher = less effect of the substance.
human ether-à-go-go-related gene (hERG) potassium channel, sequence (Q12809 whole entry, looked up): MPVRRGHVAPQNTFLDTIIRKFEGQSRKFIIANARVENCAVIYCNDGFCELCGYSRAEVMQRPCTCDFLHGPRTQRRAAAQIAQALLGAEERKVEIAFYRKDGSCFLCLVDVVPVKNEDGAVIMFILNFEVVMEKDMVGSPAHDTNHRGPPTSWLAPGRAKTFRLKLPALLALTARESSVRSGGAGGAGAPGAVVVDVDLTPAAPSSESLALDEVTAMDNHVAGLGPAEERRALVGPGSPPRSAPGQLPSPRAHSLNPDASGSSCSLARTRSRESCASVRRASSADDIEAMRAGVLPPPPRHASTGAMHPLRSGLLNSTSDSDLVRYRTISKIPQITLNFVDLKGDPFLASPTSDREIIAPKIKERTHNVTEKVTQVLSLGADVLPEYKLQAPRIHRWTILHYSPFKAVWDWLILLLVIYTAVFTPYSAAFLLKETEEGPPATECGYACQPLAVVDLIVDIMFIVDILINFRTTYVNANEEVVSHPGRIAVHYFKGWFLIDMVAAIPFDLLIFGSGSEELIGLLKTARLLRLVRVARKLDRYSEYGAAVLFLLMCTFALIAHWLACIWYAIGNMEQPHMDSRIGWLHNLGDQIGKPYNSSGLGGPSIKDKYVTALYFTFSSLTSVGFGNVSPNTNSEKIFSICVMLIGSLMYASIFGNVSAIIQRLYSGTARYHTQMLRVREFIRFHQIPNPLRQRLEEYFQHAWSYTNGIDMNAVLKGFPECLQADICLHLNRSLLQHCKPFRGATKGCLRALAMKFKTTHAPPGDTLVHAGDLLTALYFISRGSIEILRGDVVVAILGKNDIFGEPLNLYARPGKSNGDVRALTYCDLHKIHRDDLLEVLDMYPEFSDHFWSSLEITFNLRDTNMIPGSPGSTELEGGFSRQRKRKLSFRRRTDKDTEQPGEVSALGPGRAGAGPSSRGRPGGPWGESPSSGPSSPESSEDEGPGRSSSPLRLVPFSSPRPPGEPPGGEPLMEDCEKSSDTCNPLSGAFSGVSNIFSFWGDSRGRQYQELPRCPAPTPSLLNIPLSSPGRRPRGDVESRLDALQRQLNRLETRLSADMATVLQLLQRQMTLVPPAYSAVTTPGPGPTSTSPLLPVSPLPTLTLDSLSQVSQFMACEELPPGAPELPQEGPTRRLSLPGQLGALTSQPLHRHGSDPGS
In the case of `Cc1ccc(NC(=O)c2cc(NC(=O)C3CC=CCC3C(=O)O)ccc2N2CCOCC2)cc1Cl` (centres unmarked), the “hERG current change (%, negative = inhibition) at 1uM” value was 5.76%.

Turning to `CC(C)[C@H]1CN=C2N(CCNC(=O)CCC3CCCCC3)[C@H](Cc3ccc(O)cc3)CN21`, the “hERG current change (%, negative = inhibition) at 1uM” value was -2.53%.

For `Cc1ccc(CNC(=O)c2ccc(N3CCC4(CC3)CC(c3cccc(Br)c3)=NO4)c(NC(=O)c3cccc(C)c3)c2)cc1`, the “hERG current change (%, negative = inhibition) at 1uM” value was 8.49%.

As for `C#CCNC(=O)C1CCN(c2cc(C)nc(-c3ccccc3)n2)CC1`, the “hERG current change (%, negative = inhibition) at 1uM” value is recorded as -8.78%.

On to `Cc1cc(N2CCN(S(=O)(=O)c3ccc4ccccc4c3)CC2)n2ncnc2n1`, for which the “hERG current change (%, negative = inhibition) at 1uM” value was -48.4%.

Turning to `CC1(C)CC(=O)CC2(C1)NCC(c1ccccc1)c1c2[nH]c2ccccc12.Cl` (centres unmarked), the “hERG current change (%, negative = inhibition) at 1uM” value is -83.4%.

Take `COc1ccc(C(=O)C2CCCN(Cc3cccc(C)n3)C2)c(OC)c1` (centres unmarked): the “hERG current change (%, negative = inhibition) at 1uM” value is -58.3%.

`O=C(N=C1SC2CS(=O)(=O)CC2N1CCc1ccccc1)C1CC1` (centres unmarked): the “hERG current change (%, negative = inhibition) at 1uM” value was determined as 9.32%.

As to `CC(C)(C)C(=O)N1CCN(c2ccnc3cc(Cl)ccc23)CC1`, the “hERG current change (%, negative = inhibition) at 1uM” value was -55.8%.

As to `Cl.Clc1ccc(CN2C3=NCCN3c3ccccc32)cc1Cl`, the “hERG current change (%, negative = inhibition) at 1uM” value is -72.3%.

For the compound `O=C(NC1CC2CCCC(C1)N2S(=O)(=O)c1ccccc1)c1ccccc1` (centres unmarked), the “hERG current change (%, negative = inhibition) at 1uM” value was -9.46%.

In the case of `O=C(CSc1nc2ccccc2c(=O)[nH]1)N1CCN(c2ccccc2)CC1`, the “hERG current change (%, negative = inhibition) at 1uM” value is 12.9%.

`COc1ccc(C(=O)N2CCN(c3ccccn3)CC2)cc1`: the “hERG current change (%, negative = inhibition) at 1uM” value is 6.53%.

For the compound `O=C(NC12CC3CC(CC(C3)C1)C2)c1ccc(-c2cccc(Cl)c2)o1`, the “hERG current change (%, negative = inhibition) at 1uM” value is given as 21.9%.

`O=C(NCCO)/C(=C/c1cccc([N+](=O)[O-])c1)NC(=O)c1ccco1`: the “hERG current change (%, negative = inhibition) at 1uM” value is recorded as 9.43%.

Consider `Cc1ccc2c(c1)c1c(c(=O)n(-c3ccccc3C)c(=O)n1CC(=O)NCC1CCCO1)n2C` (centres unmarked), for which the “hERG current change (%, negative = inhibition) at 1uM” value is listed as 0.188%.

For the compound `CCOc1ccc(C(C)=O)cc1CN1C(=O)NC2(CCCCCCC2)C1=O`, the “hERG current change (%, negative = inhibition) at 1uM” value is -51.8%.

In the case of `O=C(OCC(=O)N1CCOCC1)c1ccccc1O`, the “hERG current change (%, negative = inhibition) at 1uM” value stood at 13.6%.

Turning to `COc1ccc(CCNC(=O)c2cnc3ccccn3c2=O)cc1`, the “hERG current change (%, negative = inhibition) at 1uM” value came to -1.13%.

Turning to `COc1ccc(COc2ccc(S(=O)(=O)N3CCCC3)cc2C(N)=O)cc1F`, the “hERG current change (%, negative = inhibition) at 1uM” value was found to be 17.7%.

Consider `CCOC(=O)C1(CCCc2ccccc2)CCN(C2CCC2)CC1`, for which the “hERG current change (%, negative = inhibition) at 1uM” value is listed as -57.1%.

In the case of `COc1cc(C(=O)N2CCN(CCCc3ccccc3)CC2)cc(OC)c1OC`, the “hERG current change (%, negative = inhibition) at 1uM” value came out at 3.21%.

As to `Cc1cc(SCC(=O)N/N=C/c2ccc(O)cc2O)c(C)cc1Br`, the “hERG current change (%, negative = inhibition) at 1uM” value is given as 8.67%.

On to `COc1ccc(CCNC(=O)c2c(C)nc3ccccn23)cc1OC`, for which the “hERG current change (%, negative = inhibition) at 1uM” value is -9.75%.

`COCCCn1c(=S)[nH]c2c(sc3ccccc32)c1=O`: the “hERG current change (%, negative = inhibition) at 1uM” value came to 14.1%.

In the case of `CCN1C(=C(C#N)C#N)C=Cc2ccccc21`, the “hERG current change (%, negative = inhibition) at 1uM” value came out at 15.9%.

As for `CN1CCCCc2c1nc1ccccc1c2N.O=C(O)c1cncc(Br)c1`, the “hERG current change (%, negative = inhibition) at 1uM” value was -79.7%.

`C=CCNC(=O)/C(=C\c1ccc(OC)cc1)NC(=O)c1ccc([N+](=O)[O-])cc1`: the “hERG current change (%, negative = inhibition) at 1uM” value is -64.7%.

For `O=S(=O)(c1ccccc1)N(CC(O)CN1CCCC1)c1ccccc1` (centres unmarked), the “hERG current change (%, negative = inhibition) at 1uM” value is on record as 3.65%.

For the compound `CCOc1ccc(-c2nc(CN3CCCCC3CCn3cccn3)c(C)o2)cc1` (centres unmarked), the “hERG current change (%, negative = inhibition) at 1uM” value worked out at -24.9%.

In the case of `O=C(COc1ccccc1)NC1CCN(Cc2ccccc2)CC1`, the “hERG current change (%, negative = inhibition) at 1uM” value was -8.39%.

With `N=c1c(C(=O)NC2CCCCC2)cc2c(=O)n3ccccc3nc2n1Cc1cccnc1`, the “hERG current change (%, negative = inhibition) at 1uM” value was -50.6%.

Take `Cc1ccc2c(CC(=O)NCC3(N4CCOCC4)CCCCC3)coc2c1C`: the “hERG current change (%, negative = inhibition) at 1uM” value is -5.15%.

In the case of `Cc1ccc(OCC(O)CNC2CCCC2)cc1C.Cl` (centres unmarked), the “hERG current change (%, negative = inhibition) at 1uM” value is reported as 8.86%.

In the case of `CN(c1ccc(C(=O)NCCSCc2ccc(Cl)cc2)cc1)S(=O)(=O)c1ccccc1`, the “hERG current change (%, negative = inhibition) at 1uM” value is recorded as 14.1%.

For the compound `Nc1c2c(nc3ccn(-c4ccccc4)c(=O)c13)CCCCC2`, the “hERG current change (%, negative = inhibition) at 1uM” value is -37.1%.

For the compound `COc1ccccc1C(=O)Nc1ccnn1C1CCN(C/C=C/c2ccccc2)CC1`, the “hERG current change (%, negative = inhibition) at 1uM” value is given as -85.6%.

`COc1ccc(NC(=O)CSc2n[nH]c(-c3ccccn3)n2)cc1`: the “hERG current change (%, negative = inhibition) at 1uM” value was 13%.

`C=CCn1c(=N)c(C(=O)NCCCOC)cc2c(=O)n3cc(C)ccc3nc21`: the “hERG current change (%, negative = inhibition) at 1uM” value was determined as -41.9%.

Regarding `O=C(Nc1ccc(F)cc1)N(Cc1cccs1)Cc1cc2cc3c(cc2[nH]c1=O)OCO3`, the “hERG current change (%, negative = inhibition) at 1uM” value is recorded as 16.6%.

For `COC(=O)c1ccc(N2C(=O)CC(N(C)Cc3ccccc3)C2=O)cc1` (centres unmarked), the “hERG current change (%, negative = inhibition) at 1uM” value is 13.1%.

In the case of `CCC1C(=O)C(C)(C)C(=O)OC1c1ccc([N+](=O)[O-])cc1` (centres unmarked), the “hERG current change (%, negative = inhibition) at 1uM” value amounted to 9.82%.

As for `Cc1ccc(S(=O)(=O)N2CCC(C(=O)OCC(=O)N(CC(C)C)C3CCS(=O)(=O)C3)CC2)cc1C` (centres unmarked), the “hERG current change (%, negative = inhibition) at 1uM” value is on record as 10.8%.

As to `CN1/C(=C\C=Nc2ccc3ccccc3c2)C(C)(C)c2ccccc21`, the “hERG current change (%, negative = inhibition) at 1uM” value is on record as -75.1%.

On to `CCn1ccnc1CN1CCCC(C(=O)c2cccc(C(F)(F)F)c2)C1` (centres unmarked), for which the “hERG current change (%, negative = inhibition) at 1uM” value was 1.55%.

Turning to `CCN1CCN(c2ccc(S(=O)(=O)N3CCCCC3)cc2NC(=O)/C=C/c2ccc(OC(F)F)cc2)CC1`, the “hERG current change (%, negative = inhibition) at 1uM” value is reported as -1.19%.

With `CN1CCN(C(=O)c2cc3sccc3n2CC(=O)c2ccccc2)CC1`, the “hERG current change (%, negative = inhibition) at 1uM” value is -2.93%.

`Cc1ccc(Nc2nc(NCCCN3CCOCC3)nc(N)c2[N+](=O)[O-])cc1C`: the “hERG current change (%, negative = inhibition) at 1uM” value was 4.15%.

`O=C(/C=C/c1cccc(F)c1)N1CCN(c2ccccn2)CC1`: the “hERG current change (%, negative = inhibition) at 1uM” value is recorded as -68.4%.

Regarding `COC(=O)c1ccc(CNC(=O)COc2ccccc2Br)o1`, the “hERG current change (%, negative = inhibition) at 1uM” value came out at 12.4%.

Consider `CCN(C(=O)c1cc2c(=O)n3ccccc3nc2n1CCCOC)C1CCCCC1`, for which the “hERG current change (%, negative = inhibition) at 1uM” value is 2.38%.

Consider `OCCCn1c(C2CCCN2c2nc(-c3ccc(F)cc3)cs2)nc2cc(C(F)(F)F)ccc21` (centres unmarked), for which the “hERG current change (%, negative = inhibition) at 1uM” value amounted to 2.52%.

Turning to `Cc1cc(OCC(=O)N2CCC(C(=O)O)(c3ccccc3)CC2)c2c(C)c(C)c(=O)oc2c1`, the “hERG current change (%, negative = inhibition) at 1uM” value is recorded as 4.94%.
